# Screens: PubChem, National Center for Advancing Translational Sciences (NCATS)
# Shown are actives, neighbours in structure and some others; about 9.9% of the full set was active somewhere.
# Tau fibril ThT – qHTS for Inhibitors of Tau Fibril Formation, Thioflavin T Binding | AID 1460, 2008 | Microtubule-associated protein tau (Homo sapiens), P10636 | Potency, µM (doses to about 57.4 µM), hits mostly inhibitors | 270,000 tested, 2.1% active | recombinant tau K18 P301L, heparin-induced fibrillization, ThT fluorescence; also: nearly all actives have a fitted effect of over 55% in size
# Target sequence (P10636 561-689 P618L limits assumed): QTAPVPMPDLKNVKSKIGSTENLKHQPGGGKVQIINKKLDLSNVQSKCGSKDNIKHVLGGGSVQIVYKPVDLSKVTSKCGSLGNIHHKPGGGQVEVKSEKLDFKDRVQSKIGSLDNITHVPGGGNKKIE
#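 Heparin-induced (20 uM) aggregation of recombinant human K18 P301L tau, 15 uM unlabeled with 0.24 uM labeled, pH 7 acetate buffer, 6 hr at 37 C with compound. Fibrils quantified by 30 uM ThT fluorescence after 1 hr ambient incubation.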
# Tau fibril FP – qHTS for Inhibitors of Tau Fibril Formation, Fluorescence Polarization | Microtubule-associated protein tau (Homo sapiens), P10636 | K18 P301L tau heparin fibrillization, Alexa594 FP, 6 h | 280,000 tested, 0.39% active | Potency, µM (titrated, usually from 57.7 µM), actives largely listed as inhibitors; also: nearly all actives have a fitted effect of over 55% in size
#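 Steps: dispense K18 P301L tau (15 uM plus 0.24 uM Alexa 594 tracer, final) in pH 7 sodium acetate; add compound; add heparin (20 uM final); incubate 6 hr, 37 C; add ThT (30 uM final); after 1 hr ambient, read FP.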
# ALDH1A1 block – qHTS Assay for Inhibitors of Aldehyde Dehydrogenase 1 (ALDH1A1); Aldehyde dehydrogenase 1A1 (Homo sapiens), P00352; 220,000 tested, 7.3% active; Potency, µM (highest dose often 75.3 µM), hits mostly inhibitors; AID 1030, 2008; Purified ALDH1A1, NADH fluorescence, propionaldehyde substrate; active = well fitted inhibition curve with a large enough effect, not every such curve was filed as active; inconclusive = small, poorly fitted or top-dose-only effect, or another doubt; inactive = no such curve, though single readings can be large or run the other way
# Tau fluor cs – Counterscreen qHTS for Inhibitors of Tau Fibril Formation, Fluorescence Polarization. Potency, µM (highest dose often 57.7 µM). tau K18 P301L (four-repeat tau fragment) Alexa594 fluorescence, heparin fibrillization. 280,000 tested, 0.93% active; also: nearly all actives have a fitted effect of over 55% in size
#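 Human K18 P301L tau (15 uM unlabeled plus 0.24 uM Alexa 594-labeled, final) in 100 mM sodium acetate pH 7 was mixed with compound and 20 uM heparin and incubated 6 hr at 37 C.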
# HPGD block – qHTS Assay for Inhibitors of HPGD (15-Hydroxyprostaglandin Dehydrogenase) | purified HPGD, NADH fluorescence kinetic, PGE2 substrate | 15-hydroxyprostaglandin dehydrogenase [NAD(+)] (Homo sapiens), P15428 | 150,000 tested, 4.3% active | Potency, µM, actives largely listed as inhibitors; active = well fitted inhibition curve with a large enough effect, not every such curve was filed as active; inconclusive = small, poorly fitted or top-dose-only effect, or another doubt; inactive = no such curve, though single readings can be large or run the other way
#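 NADH formation kinetics: reaction with 30 uM PGE2 and 1 mM NAD+ (final), 20 nM enzyme, Tris-HCl pH 8 with Tween 20, after 15 min compound preincubation at room temperature. Fluorescence change, last versus first of five reads.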
# JMJD2E inh – qHTS Assay for Inhibitors of Human Jumonji Domain Containing 2E (JMJD2E) | Lysine-specific demethylase 4E (Homo sapiens), B2RXH2 | Potency, µM (highest dose often 57.1 µM), most hits filed as inhibitors | JMJD2E catalytic domain, FDH-coupled NADH fluorescence (FDH is formaldehyde dehydrogenase) | AID 2147, 2009 | 230,000 tested, 1.6% active; active = well fitted inhibition curve with a large enough effect, not every such curve was filed as active; inconclusive = small, poorly fitted or top-dose-only effect, or another doubt; inactive = no such curve, though single readings can be large or run the other way; also: nearly all actives have a fitted effect of over 50% in size
# Target sequence (B2RXH2 1-337 limits assumed): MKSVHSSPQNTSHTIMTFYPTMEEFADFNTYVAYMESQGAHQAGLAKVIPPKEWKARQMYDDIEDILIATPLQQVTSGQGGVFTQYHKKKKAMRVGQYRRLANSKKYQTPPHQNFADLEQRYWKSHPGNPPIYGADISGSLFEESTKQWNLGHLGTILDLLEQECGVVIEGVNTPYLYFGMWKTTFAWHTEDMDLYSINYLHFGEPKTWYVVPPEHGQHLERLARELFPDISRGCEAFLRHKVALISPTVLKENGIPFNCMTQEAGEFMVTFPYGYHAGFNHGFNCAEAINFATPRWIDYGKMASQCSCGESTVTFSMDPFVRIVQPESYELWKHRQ
# Hits are given with their value; i = inactive; ? = inconclusive; nt = no result shown; [ ] = remark or other dose. Unless noted, calls follow the shape of the dose curve; as a rule, active = well fitted curve in the direction sought with a large enough effect; inconclusive = small, poorly fitted or top-dose-only effect, or another doubt; inactive = no such curve, though single readings can be large; an effect the other way counts as inactive or inconclusive.
SMILES,Tau fibril ThT,Tau fibril FP,ALDH1A1 block,Tau fluor cs,HPGD block,JMJD2E inh
COc1ccc(OCCn2cc(/C=N/NC(=O)c3ccncc3)c3ccccc32)cc1,?,i,?,13µM[quencher],i,?
CN1CCN(NC(=O)c2ccc(Br)s2)CC1,nt,i,nt,i,nt,i
COc1ccccc1NC(=O)CCS(=O)(=O)c1ccccc1,i,i,i,i,nt,i
Cn1c(O)c(N=NC(=O)c2ccccc2O)c2ccccc21,13µM,i,i,i,nt,i
CCOC(=O)C(C)(C)[C@H](O)C(C)C,nt,nt,i[13.5 µM],nt,i,nt
Clc1ccc(-c2cn3c(n2)-c2ccccc2C3)cc1Cl,i,i,i,i,i,?
Clc1c(-c2nnc3n2CCC3)sc2ccccc12,i,i,?,i,28µM,i
COc1cccc(NC(=O)CSc2ccccn2)c1,i,i,20µM,i,28µM,i
COc1ccc(OCC(=O)N2CCc3c([nH]c4ccccc34)C2c2ccccn2)cc1 (stereo unspecified),?,i,0.45µM,i,nt,i
COc1ccccc1Nc1nc(-c2c(C)[nH]c3ccccc23)cs1,?,i,?,?,i,28µM
Cc1[nH][nH]c(=O)c1N=Nc1ccccc1Cl,?,i,i,i,nt,i
COc1ccc(C[C@H]2CN3C(=NC[C@@H]3Cc3ccc(O)cc3)N2C[C@H](C)NC(=O)c2ccc(C)c(Br)c2)cc1,i,i,nt,i,nt,i
c1cncc(-c2nnc3n2CCC3)c1,i,i,i,i,i,i
COC(=O)C1=C(C)NC(=O)C1(NC(=O)c1cc(OC)c(OC)c(OC)c1)C(F)(F)F (stereo unspecified),i,i,nt,i,nt,nt
Cc1cc(C)n(C(C)CC(=O)Nc2cccc(C(F)(F)F)c2)n1 (stereo unspecified),i,i,nt,i,nt,nt
COc1cccc2cc(C(=O)C3=C(O)C(=O)N(Cc4ccco4)C3c3cccnc3)oc12 (stereo unspecified),?,i,5.6µM,i,i,i
COc1ccc(NC(=O)Cn2nnc(C(=O)Nc3ccccc3C)c2N)cc1,i,i,i,i,nt,i
CC(=O)Nc1ccc(S(=O)(=O)Oc2cccc(/C=N/N=C3/NC(=O)C(CC(=O)O)S3)c2)cc1 (stereo unspecified),i,?,7.51µM,i,nt,i
Cc1nc(NC(C)C)c2cnn(CCc3ccccc3)c2n1,i,i,i,i,i,i
Nc1ccc(N2CCN(c3cccc(Cl)c3)CC2)cc1,?,i,14µM,?,i,i
CC1CC(C)(C)Nc2ccc(OC(=O)c3ccco3)cc21 (stereo unspecified),i,i,?,i,i,i
Cc1cc(C)c(S(=O)(=O)N2CCN(c3ccc([N+](=O)[O-])c(NCC4CCCO4)c3)CC2)c(C)c1 (stereo unspecified),i,i,i,i,i,i
Cn1ccc2cc(S(=O)(=O)N3CCCN(C(=O)Nc4ccc(Br)cc4)CC3)ccc21,i,i,nt,i,nt,nt
Cc1c(Cl)cnc(NC(=O)COC(=O)c2ccc([N+](=O)[O-])s2)c1Cl,?,i,11µM,i,?,i
O=C(NCC1CCCO1)C(c1cccs1)N(Cc1cccs1)C(=O)Cn1nnc(-c2cccs2)n1 (stereo unspecified),i,i,8.91µM,i,i,i
SMILES,Tau fibril ThT,Tau fibril FP,ALDH1A1 block,Tau fluor cs,HPGD block,JMJD2E inh
Cc1cc(/C=N/NC(=O)C(=O)NCc2ccccn2)c(C)n1-c1cccc(Br)c1,i,i,?,i,nt,i
O=C(CSc1nc2ccc([N+](=O)[O-])cc2[nH]1)NCCc1ccccc1,?,i,i,i,i,i
O=C(C1CCN(S(=O)(=O)c2ccc(-n3cnnn3)cc2)CC1)N1CCN(c2ccccc2)CC1,i,i,28µM,i,i,i
Cc1ccccc1CSc1ccc(-c2cccs2)nn1,i,i,nt,i,nt,nt
CC(=O)Nc1ccc(-c2cc(-c3ccccc3)nc(-c3ccccc3)n2)cc1,i,3.55µM,?,?,?,i
COc1ccccc1CCn1c(=O)c(-c2cccc(Cl)c2)nc2cncnc21,nt,nt,i,nt,nt,nt
